About 83,000 compounds went through this panel and 20% of them were active in at least one assay; those are over-represented in the sample as a whole.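 The endpoint reported here, percent growth, reads 100 for growth as untreated, 0 for no net growth and -100 for all cells dead.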 Values without a mark were called inactive. Active and inactive are the calls of the source. The calls were made as follows: active = growth percent below 10; inactive = the rest.

Common to all, as to assay: NCI-60 one-dose screen, 48 h (100 = growth as untreated, 0 = no growth, -100 = all killed)
One experiment relates to NCI-H23 lung. The following applies: 10 µM unless noted.
For another experiment, the system named is NCI-H226 lung. The following applies: 10 µM unless noted.
Another experiment concerns NCI-H322M lung. The following applies: 10 µM unless noted.
Another experiment has as its system HOP-62 NSCLC. The following applies: 10 µM unless noted.
The test system of a further experiment is NCI-H460 lung. The following applies: 10 µM unless noted.
Another experiment has as its system HOP-92 NSCLC. The following applies: 10 µM.
The next experiment has as its system NCI-H522 lung. The following applies: 10 µM unless noted.
For a further experiment, the system named is A549/ATCC NSCLC. The following applies: 10 µM unless noted.
Another experiment relates to 786-0 renal. The following applies: 10 µM unless noted.
A further experiment concerns COLO 205 colon. The following applies: 10 µM unless noted.
The subject of a further experiment is DU-145 prostate. The following applies: 10 µM unless noted.
The test system of another experiment is K-562 leukemia. The following applies: 10 µM unless noted.
The next experiment deals with MALME-3M melanoma. The following applies: 10 µM unless noted.
Another experiment deals with MDA-MB-231 breast. The following applies: 10 µM unless noted.
Another experiment deals with RXF 393 renal. The following applies: 10 µM unless noted.
The next experiment concerns SF-268 CNS. The following applies: 10 µM unless noted.
The next experiment relates to SF-295 CNS. The following applies: 10 µM unless noted.
Another experiment deals with SF-539 CNS. The following applies: 10 µM unless noted.
The next experiment has as its system UACC-257 melanoma. The following applies: 10 µM unless noted.

Turning to `O=[N+]([O-])c1cc(/C=N/Nc2nc(N/N=C/c3ccc(Cl)c([N+](=O)[O-])c3)nc(N3CCCCC3)n2)ccc1Cl`, the growth in the experiment on NCI-H23 lung is 81.8%; in the experiment with NCI-H226 lung it was 61.4%; with NCI-H322M lung, 71.3%; in the experiment with HOP-62 NSCLC it was 43.7%; with NCI-H460 lung, 98.7%; with HOP-92 NSCLC, 123%. Moreover, the growth in the experiment with NCI-H522 lung was 51.9%; in the experiment on A549/ATCC NSCLC, 111%; in the experiment with 786-0 renal it was 109%; in the experiment on COLO 205 colon, 100%; in the experiment with DU-145 prostate it was 29.6%; in the experiment on K-562 leukemia it was 31.7%. For the same molecule, the growth in the experiment with MALME-3M melanoma was 101%; in the experiment on MDA-MB-231 breast, 48.3%; with RXF 393 renal, 99.9%; in the experiment on SF-268 CNS, 64.9%; in the experiment on SF-295 CNS, 93.2%; with SF-539 CNS, 36.3%. For the same molecule, the growth in the experiment on UACC-257 melanoma is 51.1%.
In the case of `O=S(=O)(Oc1ccc(-c2nnc(Nc3ccccc3)s2)cc1)C(F)(F)C(F)(F)C(F)(F)C(F)(F)C(F)(F)C(F)(F)F`, the growth in the experiment on NCI-H23 lung is 100%; with NCI-H226 lung, 99.6%; in the experiment on NCI-H322M lung it was 113%; in the experiment on HOP-62 NSCLC, 103%; in the experiment on NCI-H460 lung, 103%; in the experiment on HOP-92 NSCLC, 101%. The growth in the experiment on NCI-H522 lung is 95.9%; in the experiment on A549/ATCC NSCLC it was 101%; with 786-0 renal, 108%; with COLO 205 colon, 104%; in the experiment with DU-145 prostate, 107%; in the experiment on K-562 leukemia it was 94.4%. In addition, the growth in the experiment with MALME-3M melanoma was 108%; in the experiment with MDA-MB-231 breast it was 86.9%; in the experiment on RXF 393 renal it was 102%; in the experiment with SF-268 CNS it was 100%; with SF-295 CNS, 105%; in the experiment with SF-539 CNS it was 97.7%. For the same molecule, in the experiment on UACC-257 melanoma, the growth was 96.8%.
On to `Cc1ccc(-n2cc(/C=N/NC(=O)c3ccncc3)c(-c3ccc(S(C)(=O)=O)cc3)n2)cc1`, for which the growth was 83% with NCI-H23 lung; 101% with NCI-H226 lung; 93.5% in the experiment on NCI-H322M lung; 88.7% with HOP-62 NSCLC; 101% in the experiment with NCI-H460 lung; 97.5% in the experiment with HOP-92 NSCLC. Moreover, the growth in the experiment on NCI-H522 lung was 68.8%; in the experiment with A549/ATCC NSCLC, 103%; in the experiment with 786-0 renal, 90%; in the experiment with COLO 205 colon it was 104%; with DU-145 prostate, 97.3%; in the experiment with K-562 leukemia, 32.3%. Also, the growth is 68.7% in the experiment with MALME-3M melanoma; 79.5% in the experiment with MDA-MB-231 breast; 103% with RXF 393 renal; 100% with SF-268 CNS; 102% in the experiment with SF-295 CNS; 91.8% in the experiment with SF-539 CNS. Also, the growth in the experiment on UACC-257 melanoma was 96.5%.
`NC(=O)c1c(NC(=O)c2ccccc2C(F)(F)F)sc2c1CCC(=O)C2`: the growth is 4.77% (active) in the experiment with NCI-H23 lung; 37.9% with NCI-H226 lung; 105% in the experiment with NCI-H322M lung; 93.4% in the experiment with HOP-62 NSCLC; 58.4% in the experiment on NCI-H460 lung; -9.74% (active) in the experiment with HOP-92 NSCLC. Also, the growth was -1.13% (active) with NCI-H522 lung; 94% in the experiment with A549/ATCC NSCLC; 37.5% in the experiment with 786-0 renal; 38.3% in the experiment with COLO 205 colon; 81.2% with DU-145 prostate; 11.7% in the experiment with K-562 leukemia. Moreover, the growth was 15% in the experiment on MALME-3M melanoma; 16.2% in the experiment with MDA-MB-231 breast; 41.7% in the experiment with RXF 393 renal; 24.6% with SF-268 CNS; 73% in the experiment on SF-295 CNS; 5.83% (active) with SF-539 CNS. The growth with UACC-257 melanoma is 10.6%.
As to `CCN(CC)c1cn(-c2ccc(S(N)(=O)=O)cc2)nn1`, the growth in the experiment with NCI-H23 lung is 109%; with NCI-H226 lung it was 109%; in the experiment with NCI-H322M lung, 110%; in the experiment with HOP-62 NSCLC, 112%; with NCI-H460 lung, 106%; with HOP-92 NSCLC it was 99%. Also, the growth is 92.9% in the experiment on NCI-H522 lung; 105% with A549/ATCC NSCLC; 106% with 786-0 renal; 109% with COLO 205 colon; 105% with DU-145 prostate; 91.6% in the experiment on K-562 leukemia. Further, the growth in the experiment with MALME-3M melanoma is 103%; in the experiment with MDA-MB-231 breast it was 102%; with RXF 393 renal it was 114%; in the experiment with SF-268 CNS it was 101%; in the experiment with SF-295 CNS it was 101%; with SF-539 CNS it was 99.6%. Further, the growth in the experiment with UACC-257 melanoma is 99.7%.
With `Cc1ccc(-c2nnc(SCc3ccc(O)c4ncccc34)n2-c2ccccc2)cc1`, the growth was 15.6% in the experiment with NCI-H23 lung; 24.4% with NCI-H226 lung; 19.6% in the experiment on NCI-H322M lung; 10.6% in the experiment on HOP-62 NSCLC; -15.8% (active) in the experiment on NCI-H460 lung; -12.5% (active) in the experiment with HOP-92 NSCLC. The growth is -5.09% (active) in the experiment on NCI-H522 lung; 11.3% with A549/ATCC NSCLC; 25% in the experiment on 786-0 renal; 25.6% with COLO 205 colon; 30.2% in the experiment on DU-145 prostate; 6.04% (active) with K-562 leukemia. The growth in the experiment with MALME-3M melanoma is 3.77% (active); in the experiment with MDA-MB-231 breast, 23.6%; in the experiment on RXF 393 renal, -0.61% (active); with SF-268 CNS, 14.8%; in the experiment on SF-295 CNS, -10.3% (active); with SF-539 CNS, 5.11% (active). In addition, in the experiment on UACC-257 melanoma, the growth is -7.27% (active).
Consider `O=C1CC(=O)N2CSCN(C(c3ccccc3)c3nc4ncncc4[nH]3)C2=N1` (configuration not stated), for which the growth with NCI-H23 lung was 99.7%; with NCI-H226 lung, 107%; in the experiment with NCI-H322M lung, 106%; with HOP-62 NSCLC, 96.8%; with NCI-H460 lung, 112%; with HOP-92 NSCLC, 112%. The growth with NCI-H522 lung is 93.9%; in the experiment with A549/ATCC NSCLC, 105%; in the experiment on 786-0 renal, 104%; in the experiment with COLO 205 colon, 114%; in the experiment with DU-145 prostate, 110%; with K-562 leukemia, 102%. The growth was 80.5% with MALME-3M melanoma; 101% in the experiment on MDA-MB-231 breast; 105% in the experiment with RXF 393 renal; 103% with SF-268 CNS; 99.1% with SF-295 CNS; 99.1% in the experiment with SF-539 CNS. Besides, the growth in the experiment on UACC-257 melanoma is 108%.
Turning to `COc1cc(Nc2c(C#N)cnn3cc(-c4cnn(CC(C)(C)O)c4)cc23)ccc1Cl`, the growth in the experiment with NCI-H23 lung was 41.4%; in the experiment on NCI-H226 lung, 42.1%; in the experiment on NCI-H322M lung, 41.9%; in the experiment on HOP-62 NSCLC, 45.6%; with NCI-H460 lung, 59.7%; in the experiment on HOP-92 NSCLC, 58.1%. Moreover, the growth was 15% in the experiment on NCI-H522 lung; 52.4% in the experiment with A549/ATCC NSCLC; 34.7% with 786-0 renal; 75.9% in the experiment with COLO 205 colon; 47.6% in the experiment on DU-145 prostate; 12.9% with K-562 leukemia. Further, the growth with MALME-3M melanoma is 67.5%; with MDA-MB-231 breast it was 65.4%; in the experiment with RXF 393 renal it was -20.3% (active); in the experiment with SF-268 CNS, 56.5%; in the experiment on SF-295 CNS it was 63%; in the experiment on SF-539 CNS, 8.69% (active). For the same molecule, the growth in the experiment on UACC-257 melanoma was 81.7%.

Values taken from PubChem BioAssay (NCI).
